Measured values: PubChem BioAssay
Activity calls are given as the source filed them.

Experiments:
[1] = test system: Human papillomavirus type 1a protein E7 (residues 44-93); experiment: HPV1a E7 fragment binders on microarrays, primary screen, biochemical, small-molecule microarray, residues 44-93, 635 nm fluorescence (AID 1108); conditions: small-molecule microarray binding, fluorescence 635 nm; higher = more signal;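 also: E7 fragment applied at 1 µg/mL in TBST for 1 h at 4 C; score combines spot fluorescence with its signal to noise ratio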
[2] = modulators of HCV replicon luciferase signal, primary screen, HCV replication inhibitor project, Huh7 cells, luciferase reporter (AID 1109); conditions: 48 h, higher = more signal;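 also: huh7 hepatoma cells harbouring a luciferase neomycin HCV replicon reporter; luciferase luminescence as measure of HCV replicon replication; test concentration not given here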
[3] = target: Left-right determination factor 2 (Homo sapiens) (UniProt O00292); experiment: LEFTY2 binders on small-molecule microarrays, primary screen, biochemical, small-molecule microarray, 635 nm fluorescence scan (AID 1110); conditions: LEFTY2 binding, higher = more signal
Sequence of Left-right determination factor 2 (Homo sapiens) (O00292 whole entry, looked up): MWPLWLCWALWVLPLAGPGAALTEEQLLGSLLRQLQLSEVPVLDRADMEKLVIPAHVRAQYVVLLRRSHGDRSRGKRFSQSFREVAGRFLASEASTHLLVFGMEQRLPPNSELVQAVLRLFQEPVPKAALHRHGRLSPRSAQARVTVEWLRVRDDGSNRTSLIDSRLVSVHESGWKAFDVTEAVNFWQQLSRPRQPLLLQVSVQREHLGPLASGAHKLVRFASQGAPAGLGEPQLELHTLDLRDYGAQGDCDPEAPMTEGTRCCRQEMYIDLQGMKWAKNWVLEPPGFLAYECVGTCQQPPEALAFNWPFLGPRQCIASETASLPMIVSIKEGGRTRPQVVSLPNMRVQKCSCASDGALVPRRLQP

[4] = target: Calmodulin-1 (Homo sapiens) (UniProt P0DP23); experiment: CALM1 binders on microarrays, EGTA buffer, profiling panel, biochemical, small-molecule microarray, Cy5-labelled CALM1 (AID 1111); conditions: Cy5-CALM1 binding fluorescence, higher = more signal;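 also: labelled calmodulin applied in Tris saline Tween buffer holding calcium plus EGTA and DTT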
[5] = target: Calmodulin-1 (Homo sapiens) (UniProt P0DP23); experiment: calcium-bound CALM1 binders on microarrays, profiling panel, artefact control for SMM control-protein annotation, biochemical, small-molecule microarray, Cy5-labelled CALM1, plus calcium (AID 1112); conditions: Cy5-CALM1 binding fluorescence, higher = more signal;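 also: score merges spot fluorescence with signal to noise from triplicate slides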
[6] = small-molecule microarray binders of probe aWnt5a, primary screen, biochemical, biotinylated probe, 635/667 nm fluorescence (AID 1113); conditions: higher = more signal;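 also: score merges 667 nm fluorescence intensity with signal-to-noise per printed feature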
[7] = small-molecule microarray binders of probe aShh, primary screen, biochemical, biotinylated probe, 635/667 nm fluorescence (AID 1114); conditions: higher = more signal;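 also: probe is biotin-labelled aShh protein from a stem cell growth factor screen; measures binding of labelled protein to compounds printed on the slide; score merges feature fluorescence at 667 nm with signal-to-noise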
[8] = small-molecule microarray binders of probe aNog, primary screen, biochemical, biotinylated probe, 635/667 nm fluorescence (AID 1115); conditions: higher = more signal;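 also: probe is biotinylated aNog protein used at 0.15 µg/mL for 1 h at 4 C; z-score combines 667 nm fluorescence of each spot with its signal to noise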
[9] = target: Torsin-1A-interacting protein 1 (Homo sapiens) (UniProt Q5JTV8); experiment: LAP1 binders from COS7 cell lysate, primary screen, small-molecule microarray, 635/667 nm fluorescence (AID 1116); conditions: COS7-hLAP1 lysate binding, 635 nm fluorescence, higher = more signal
Sequence of Torsin-1A-interacting protein 1 (Homo sapiens) (Q5JTV8 whole entry, looked up): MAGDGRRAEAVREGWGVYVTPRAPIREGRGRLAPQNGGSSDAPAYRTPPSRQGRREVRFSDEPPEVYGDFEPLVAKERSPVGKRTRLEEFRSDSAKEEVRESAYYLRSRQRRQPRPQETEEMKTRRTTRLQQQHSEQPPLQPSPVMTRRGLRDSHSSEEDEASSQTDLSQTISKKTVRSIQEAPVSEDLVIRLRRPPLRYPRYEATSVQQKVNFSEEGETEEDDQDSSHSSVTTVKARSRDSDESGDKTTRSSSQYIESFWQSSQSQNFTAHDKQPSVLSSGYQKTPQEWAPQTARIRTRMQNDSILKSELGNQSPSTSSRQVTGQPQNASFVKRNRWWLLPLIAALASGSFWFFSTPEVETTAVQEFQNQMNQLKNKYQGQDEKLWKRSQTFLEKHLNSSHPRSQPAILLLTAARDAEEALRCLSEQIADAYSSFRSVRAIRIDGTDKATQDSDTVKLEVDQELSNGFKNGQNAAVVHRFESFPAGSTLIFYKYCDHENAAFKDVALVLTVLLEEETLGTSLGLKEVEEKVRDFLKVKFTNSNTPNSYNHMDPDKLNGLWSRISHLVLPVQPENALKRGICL

[10] = target: Alpha-bungarotoxin (Bungarus multicinctus) (UniProt P60615); experiment: alpha-bungarotoxin binders on microarray, profiling panel, artefact control for SMM control protein annotation, biochemical, small-molecule microarray, Alexa647 label, 635/667 nm fluorescence (AID 1117); conditions: alpha-BTX-A647 binding fluorescence, higher = more signal
Sequence of Alpha-bungarotoxin (Bungarus multicinctus) (P60615 whole entry, looked up): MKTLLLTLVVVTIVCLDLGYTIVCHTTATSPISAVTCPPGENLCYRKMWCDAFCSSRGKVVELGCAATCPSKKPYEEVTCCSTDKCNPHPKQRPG

Albumin (Bos taurus) = Albumin (Bos taurus) (UniProt P02769); experiment: bovine serum albumin binders on microarray, profiling panel, artefact control for SMM control protein annotation, biochemical, small-molecule microarray, Alexa647 label, 635/667 nm fluorescence (AID 1118); conditions: BSA-A647 binding, fluorescence 635 nm, higher = more signal;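 also: score merges 667 nm emission intensity and signal-to-noise per printed compound spot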
Sequence of Albumin (Bos taurus) (P02769 whole entry, looked up): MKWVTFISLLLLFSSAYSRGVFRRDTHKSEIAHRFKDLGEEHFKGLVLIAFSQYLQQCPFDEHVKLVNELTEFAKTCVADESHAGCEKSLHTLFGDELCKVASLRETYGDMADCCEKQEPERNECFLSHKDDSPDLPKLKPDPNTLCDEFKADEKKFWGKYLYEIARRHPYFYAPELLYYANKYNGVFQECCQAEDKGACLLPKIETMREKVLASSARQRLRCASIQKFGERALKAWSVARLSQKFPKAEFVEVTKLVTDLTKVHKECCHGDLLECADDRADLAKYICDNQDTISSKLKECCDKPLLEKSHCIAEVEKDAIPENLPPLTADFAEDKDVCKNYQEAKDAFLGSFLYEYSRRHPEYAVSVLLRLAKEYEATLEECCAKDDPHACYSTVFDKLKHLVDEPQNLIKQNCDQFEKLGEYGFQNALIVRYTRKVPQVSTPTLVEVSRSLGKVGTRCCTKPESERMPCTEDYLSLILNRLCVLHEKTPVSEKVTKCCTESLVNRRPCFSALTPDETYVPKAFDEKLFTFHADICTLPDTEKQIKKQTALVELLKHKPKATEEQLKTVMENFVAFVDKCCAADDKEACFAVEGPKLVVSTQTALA

[11] = small-molecule microarray binders of probe aXIP, primary screen, biochemical, NeuroSMM set, 635/667 nm fluorescence (AID 1119); conditions: higher = more signal, called active from +8 up or from −8 down;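 also: probe is the protein aXip251-270 applied at 1 µg/mL to compound-printed slides; binding of probe to printed compounds measured as 667 nm fluorescence plus signal to noise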
[12] = small-molecule binders of probe aNOTCH3, primary screen, biochemical, small-molecule microarray, 635/667 nm fluorescence (AID 1120); conditions: higher = more signal;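 also: probe is a biotin-tagged antibody raised against NOTCH3 rather than NOTCH3 protein; score merges spot fluorescence near 667 nm with spot signal to noise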
[13] = small-molecule binders of probe aNOTCH2, primary screen, biochemical, small-molecule microarray, 635/667 nm fluorescence (AID 1121); conditions: higher = more signal;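 also: score merges feature fluorescence read at 667 nm with its signal to noise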
[14] = target: Carbonic anhydrase 2 (Homo sapiens) (UniProt P00918); experiment: CAII small-molecule binders, profiling panel, biochemical, small-molecule microarray, Alexa647-labelled CAII (AID 1122); conditions: CAII-A647 binding fluorescence, higher = more signal
[15] = COS7 lysate on small-molecule microarray, probe aHis, 635 nm (AID 1123); conditions: COS7 cell lysate, fluorescence, higher = more signal;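 also: z-score combines 667nm fluorescence intensity with signal-to-noise per printed compound spot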
[16] = compound binding in COS7 lysate, probe aLAP1, primary screen, cell lysate, small-molecule microarray (AID 1124); conditions: probe aLAP1, fluorescence, higher = more signal;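 also: lysate comes from COS7 cells expressing LAP1 and is applied at 0.3 µg/mL; score merges spot fluorescence near 667 nm with signal-to-noise over triplicate slides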
Sam68 (KHDRBS1) = experiment: Sam68 small-molecule binders, primary screen, biochemical, small-molecule microarray, 635 nm fluorescence (AID 1125); conditions: small-molecule microarray binding, higher = more signal;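 also: score merges 667 nm channel intensity with signal to noise over triplicate slides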
[17] = test system: Chordin-like protein 2 (CHRDL2); experiment: CHRDL2 small-molecule binders, primary screen, biochemical, small-molecule microarray, 635 nm fluorescence (AID 1126); conditions: small-molecule microarray binding, fluorescence 635 nm; higher = more signal;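 also: printed compound slides probed with Chrdl2 protein at 4 µg/mL for 1 h at 4 C; score merges 667 nm emission intensity with signal to noise over three replicate slides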
[18] = target: Concanavalin-A (Canavalia ensiformis) (UniProt P02866); experiment: ConA small-molecule binders, primary screen, artefact control for SMM control protein annotation, biochemical, small-molecule microarray, Alexa647 label, 635 nm (AID 1127); conditions: ConA-A647 binding fluorescence, higher = more signal;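 also: z combines 667 nm emission intensity with signal-to-noise across three replicate slides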
Sequence of Concanavalin-A (Canavalia ensiformis) (P02866 whole entry, looked up): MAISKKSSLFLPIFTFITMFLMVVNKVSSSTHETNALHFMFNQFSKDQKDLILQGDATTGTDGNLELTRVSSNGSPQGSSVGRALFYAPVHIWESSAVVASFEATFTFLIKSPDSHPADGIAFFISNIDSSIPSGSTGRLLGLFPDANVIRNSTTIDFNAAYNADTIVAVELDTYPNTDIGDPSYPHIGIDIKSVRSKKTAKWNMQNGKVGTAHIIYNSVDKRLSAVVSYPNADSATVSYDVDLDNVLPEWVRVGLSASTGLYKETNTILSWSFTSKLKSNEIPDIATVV

Compound | composite z-score [1] | z-score [2] | composite z-score [3] | composite z-score [4] | composite z-score [5] | composite z-score [6] | composite z-score [7] | composite z-score [8] | composite z-score [9] | composite z-score [10] | composite z-score (Albumin (Bos taurus)) | composite Z-score [11] | composite z-score [12] | composite z-score [13] | composite z-score [14] | composite z-score [15] | composite z-score [16] | composite z-score (Sam68 (KHDRBS1)) | composite z-score [17] | composite z-score [18]
CC(C)(C)OC(=O)CC[C@@]1(C(=O)O)N=C(c2ccc(OCCCO)cc2)O[C@@H]1c1ccccc1CN=[N+]=[N-] | 1.31 | -2.21 | -0.677 | 1.33 | 1.09 | 0.145 | 0.218 | -0.1 | 1.24 | 2.78 | 0.939 | 0.242 (inactive) | 0.1 | 0.046 | 0.849 | 2.23 | 0.312 | 0.76 | -0.309 | 1.18
C=CCN1C(=O)[C@@]2(O[C@@H](CCn3cc([C@H](O)c4ccccc4)nn3)[C@H]([Si](C)(C)c3ccc(OC)cc3)[C@H]2C)c2ccccc21 | 0.733 | -3.04 | 0.245 | 0.134 | -0.506 | 0.0973 | -0.0769 | 0.0308 | 0.676 | 1.21 | 0.205 | 0.363 (inactive) | 0.221 | -0.151 | 0.499 | 0.422 | 0.572 | 1.08 | 0.333 | 1.01
CN(C)CCCCNC(=O)[C@H]1C[C@H]2C(=O)N[C@@H](CCCCN(C)C)C(=O)N2[C@H]1c1cccc(OCCO)c1 | 1.41 | 0.057 | 1.17 | 0.477 | -0.167 | -0.036 | -0.203 | 0.0721 | 0.752 | 0.701 | 0.418 | -1 (inactive) | 0.0691 | -0.237 | 0.18 | 2.21 | 0.518 | 1.31 | 1.39 | 1.14
COc1ccc(CCNC(=O)[C@@]2(Sc3ccc(C)cc3)CC(=O)N(Cc3cc(C(F)(F)F)cc(C(F)(F)F)c3)[C@@H]2c2ccc(CO)cc2I)cc1 | 1.27 | -1.89 | -1.07 | 0.435 | -0.45 | -0.0869 | 0.23 | -0.0592 | 0.282 | 1.73 | 0.259 | 1.4 (inactive) | -0.193 | -0.106 | 0.684 | 1.54 | 0.227 | 0.677 | -0.596 | 0.759
COc1ccc(C(O)C2C=CC3C(=O)N(c4ccccc4)C(=O)C3N2Nc2ccccc2)cc1OCc1ccccc1 (stereo not given) | 1.48 | -0.412 | 0.0977 | 0.552 | 0.734 | 0.165 | 0.123 | 1.26 | 0.618 | 1.4 | 0.853 | 0.153 (inactive) | 0.505 | -0.0798 | 0.503 | 3.06 | 0.0392 | 1.31 | -0.356 | 1.09
C=CCOC(=O)[C@@H]1[C@H]2C(=O)O[C@H](c3ccccc3)[C@H](c3ccccc3)N2[C@H](c2ccc(OCCOC(=O)[C@H]3C[C@H]4C(=O)N[C@@H](CCCCN(C)C)C(=O)N4[C@H]3c3cccc(OCCO)c3)cc2)[C@@]12C(=O)Nc1ccc(I)cc12 | 1.42 | -1.14 | 0.724 | 0.993 | -0.069 | -0.13 | 0.123 | -0.0863 | 1.03 | 2.07 | -0.624 | 0.204 (inactive) | 0.194 | -0.14 | 0.507 | 1.64 | 0.168 | 1.25 | 0.798 | 1.15
Cc1ccc(S[C@]2(C(=O)NC(C)C)CC(=O)N(Cc3ccccc3C(F)(F)F)[C@@H]2c2ccc(CO)cc2I)cc1 | 0.187 | -2.54 | -0.796 | -0.301 | 0.0016 | -0.13 | -0.0769 | -0.0965 | -0.0123 | 1.65 | 0.671 | 0.0903 (inactive) | -0.236 | -0.128 | 0.344 | 0.352 | -0.0811 | 0.0747 | -1.35 | -0.03
[N-]=[N+]=Nc1ccccc1[C@H]1OC(c2ccc(OCCCO)cc2)=N[C@@]1(CCS(=O)(=O)c1ccccc1)C(=O)N1CCCCC1 | 1.44 | -1.05 | -0.149 | 1.48 | 0.956 | -0.0165 | 0.184 | 0.0127 | 1.27 | 2.21 | 0.949 | -0.311 (inactive) | 0.355 | -0.0439 | 0.647 | 2.65 | 0.0866 | 1.3 | -0.106 | 1.19
COc1c(C)cc(-c2cc3c(c(Cc4ccccc4)n2)[Si](C(C)C)(C(C)C)OC3)cc1C | -0.0363 | -0.637 | 0.265 | 0.0153 | 0.0467 | -0.096 | -0.123 | -0.393 | -0.0091 | 0.229 | 0.0401 | -0.014 (inactive) | -0.0881 | -0.0907 | -0.143 | 0.0246 | -0.269 | 0.0189 | 0.198 | 0.0652
COCCCNC(=O)[C@]1(Cc2ccccc2CN=[N+]=[N-])N=C(c2ccc(OCCCO)cc2)O[C@@H]1c1ccccc1 | 1.4 | -3.18 | -0.369 | 0.486 | 0.0518 | 0.0519 | -0.279 | -0.225 | 1 | 0.543 | 0.867 | -0.337 (inactive) | 0.289 | -0.0633 | 0.548 | 1.91 | 0.785 | 0.997 | -0.474 | 1
COc1ccc([Si](C)(C)[C@@H]2[C@@H](CC(=O)N3CCC[C@H]3CO)O[C@]3(C(=O)N(Cc4ccc(N5C(=O)c6cccc7cccc5c67)cc4)c4ccccc43)[C@H]2C)cc1 | 1.45 | -2.25 | 0.515 | 0.692 | -0.292 | -0.0437 | 0.14 | -0.37 | 1.44 | 1.82 | -0.647 | 0.296 (inactive) | 0.0996 | -0.148 | 0.447 | 1.77 | 0.323 | 1.29 | 1.3 | 0.892
CCOC(=O)C[C@H]1[C@H](OC(=O)c2ccc(-c3ccccc3)cc2)[C@@H](NC(=O)c2ccc3ccccc3n2)c2cc(OCCCO)ccc2N1C(=O)c1ccccc1 | 1.33 | -1.1 | 0.479 | 0.992 | 0.389 | -0.0606 | -0.0904 | -0.302 | 0.574 | 0.452 | 0.58 | -0.202 (inactive) | 0.0916 | -0.0613 | 0.14 | 0.554 | 0.0488 | 1.25 | 0.423 | 1.04
[N-]=[N+]=NCc1ccccc1C[C@@]1(C(=O)NCCN2CCOCC2)N=C(c2ccc(OCCCO)cc2)O[C@@H]1c1ccccc1N=[N+]=[N-] | 1.4 | -3.07 | -0.429 | 1.16 | 0.415 | 0.168 | 0.0141 | 0.78 | 0.948 | 1.89 | 0.678 | 0.653 (inactive) | 0.163 | -0.116 | 0.419 | 1.6 | 0.276 | 1.3 | -0.396 | 1.09
COCCOC(=O)N1C(=O)[C@@]2(c3cc(C#Cc4ccc(OC)cc4)ccc31)[C@H](C(=O)NC[C@H](O)c1ccccc1)[C@H]1C(=O)O[C@H](c3ccccc3)[C@H](c3ccccc3)N1[C@@H]2c1ccc(O)cc1 | 0.872 | -1.45 | 0.887 | 0.0624 | -0.0377 | -0.0816 | 0.875 | 0.369 | 1.37 | 0.931 | 0.148 | 0.552 (inactive) | 0.236 | -0.154 | 0.441 | 1.7 | 1.48 | 1.29 | 0.806 | 1.16
NC(N)=NCc1cn(CCc2c[nH]c3ccccc23)nn1 | 0.712 | -1.66 | 1.23 | -0.732 | -1 | -0.114 | 0.0141 | -0.158 | 0.615 | 0.755 | 0.566 | 0.354 (inactive) | -0.0647 | -0.12 | 0.633 | 0.421 | 0.262 | 0.714 | 0.866 | 0.948
CC(C)CCC[C@@H](C)[C@H]1CC[C@@]2(C)C3=C(CC[C@]12C)[C@@]1(C)CC[C@H](OC(=O)c2ccc(Br)cc2)C(C)(C)C1CC3 (stereo not given in full) | -0.298 | 0.132 | 0.711 | 0.132 | -0.442 | -0.157 | -0.0977 | -0.18 | 0.162 | 0.204 | -0.0217 | -0.174 (inactive) | 0.173 | -0.117 | 0.108 | -0.28 | 0.432 | 0.28 | 0.498 | 0.291
